JMJD2A Tudor inh: JMJD2A Tudor domain (human) inhibition | AlphaScreen JMJD2A-Tudor / H3K4me3 peptide binding | Potency, µM (doses to about 114 µM), without a hit: top-dose activity change, negative = inhibition, usual class: inhibitors | 390,000 compounds, 4.4% hits; note: potency is the fitted concentration of half-maximal effect; % is set by controls: 0 for no effect and ±100 for the full control effect; nearly all actives have a fitted effect of over 50% in size
G9a block: inhibitors of human histone lysine methyltransferase G9a; Q96KQ7; G9a H3K9 monomethylation, AlphaScreen, 2 h; Potency, µM (titrated, usually from 102 µM), for the others: at the top dose activity, negative = inhibition, hits mostly inhibitors; 350,000 compounds, 8.8% hits; AID 504332; note: potency is the fitted concentration of half-maximal effect; % is set by controls: 0 for no effect and ±100 for the full control effect; nearly all actives have a fitted effect of over 75% in size
Target sequence (Q96KQ7 913-1193 limits assumed): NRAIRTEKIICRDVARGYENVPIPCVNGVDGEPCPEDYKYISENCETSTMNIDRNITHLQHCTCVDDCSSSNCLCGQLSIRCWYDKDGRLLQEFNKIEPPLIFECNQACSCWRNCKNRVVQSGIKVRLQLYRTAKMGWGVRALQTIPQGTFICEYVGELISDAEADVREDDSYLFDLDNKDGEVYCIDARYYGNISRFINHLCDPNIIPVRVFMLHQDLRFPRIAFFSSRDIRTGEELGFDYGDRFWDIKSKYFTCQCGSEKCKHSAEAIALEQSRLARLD
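Readings reflect AlphaScreen signal from monomethyl-H3K9 antibody detection. HMT at 20 nM; substrate b-H3K9 500 nM; cofactor SAM 20 uM; 2 h RT reaction; compounds tested as titrations in qHTS with 15 min preincubation.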
Six1-Eya2 inh: Six1/Eya2 interaction inhibition; Q15475+O00167; AlphaScreen GST-Six1/His-Eya2 binding, biochemical; stronger effect = lower value; activity change, % (no concentration beside the values); 360,000 compounds, 0.56% hits; in the data active = activity change below about -65%; inconclusive = mostly about -30% to -63%; note: % is set by controls: 0 for no effect and ±100 for the full control effect
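AlphaScreen with GST-Six1 and His-Eya2 (5X mix: 250 nM and 500 nM), glutathione donor and nickel acceptor beads; buffer 50 mM Tris pH 8.0, 300 mM NaCl, 1 mM TCEP; 1 h at 37 C in the dark.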
CtBP-E1A inh: CtBP/E1A binding inhibition; AlphaScreen GST-E1A/His-CtBP binding, 1536-well; stronger effect = lower value; activity change, % (test concentration not listed); 340,000 compounds, 0.49% hits; in the data active = activity change below about -65%; inconclusive = mostly about -30% to -63%; note: % is set by controls: 0 for no effect and ±100 for the full control effect
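Homogeneous bead-based format: GST-tagged E1A captured on glutathione donor beads, His-tagged CtBP on nickel acceptor beads; compounds precede bead addition by 2 h at 37 °C.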
BAZ2B inh: inhibitors of human BAZ2B bromodomain | Q9UIF8 | AlphaScreen BAZ2B-H3K14Ac peptide displacement | Potency, µM (top dose mostly 114 µM), for the others: top-dose activity change, negative = inhibition, hits mostly inhibitors | 360,000 compounds, 4.4% hits | AID 504333; note: potency is the fitted concentration of half-maximal effect; % is set by controls: 0 for no effect and ±100 for the full control effect; nearly all actives have a fitted effect of over 60% in size
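Multi-concentration screen (max 110 uM) measuring displacement of acetylated histone H3 peptide from BAZ2B by AlphaScreen, using 50 nM protein, 50 nM peptide and 10 ug/mL streptavidin donor plus Ni-chelate acceptor beads.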
HP1b chromo inh: blocks HP1-beta chromodomain binding to methylated histone tails | AlphaScreen HP1-beta / biotin-H3K9me3 peptide binding | Potency, µM (highest dose often 114 µM), for inactives: at the top dose activity change, negative = inhibition, most hits filed as inhibitors | 390,000 compounds, 0.56% hits | AID 540317; note: potency is the fitted concentration of half-maximal effect; nearly all actives have a fitted effect of over 70% in size
Target sequence (P83916 whole entry, looked up): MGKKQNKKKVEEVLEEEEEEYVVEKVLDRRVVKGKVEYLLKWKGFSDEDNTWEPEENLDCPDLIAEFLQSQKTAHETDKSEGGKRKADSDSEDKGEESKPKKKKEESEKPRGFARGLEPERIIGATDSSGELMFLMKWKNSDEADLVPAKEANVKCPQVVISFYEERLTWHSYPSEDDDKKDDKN
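HP1-beta protein (50 nM final) preincubated 30 min at room temperature with biotinylated H3(1-18)K9me3 peptide (50 nM) in PBS pH 7.4, 0.01% Tween-20, then compound added for 30 min. AlphaScreen streptavidin donor/nickel chelate acceptor beads (10 ug/mL final), 30 min dark, luminescence read.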
Numbers without * were called inactive; ? = inconclusive; / = no result given; [ ] = remark or other dose. Sampled rows, rich in hits. Any-hit rate of the full collection: about 10%. Unless noted, calls come from the whole dose curve; as a rule, active = well fitted inhibition curve with a large enough effect; inconclusive = small, poorly fitted or top-dose-only effect; inactive = no such curve, though single readings can be large or run the other way.

SMILES | JMJD2A Tudor inh | G9a block | Six1-Eya2 inh | CtBP-E1A inh | BAZ2B inh | HP1b chromo inh
CCN(CC)S(=O)(=O)c1ccc2c(c1)nc(CCC(=O)Nc1ccc(N3CCOCC3)cc1)n2C | -31% | 45µM* | -1 | 0 | -30% | -6%
Cc1cccc(OCc2nnc(SCC(=O)Nc3ccc(N4CCOCC4)cc3)o2)c1 | -5% | 11%[59 µM] | 1 | -3 | 1% | 25%
CCOc1ccc(CNC(=O)CN2C(=O)C(c3ccccc3)Oc3cccnc32)cc1 (stereo not drawn) | -24% | 29% | -2 | 3 | 71µM* | 30%
Cc1cccc(/N=C/c2c(O)c3ccccc3oc2=O)n1 | -11% | -37%[12.7 µM] | 4 | -5 | -35% | 2%
COc1ccc(OC)c(C2C(C#N)=C(N)Oc3c2c(C)nn3-c2cccc(Cl)c2)c1 (stereo not drawn) | 50µM* | 40µM* | -5 | -5 | 40µM* | -38%
Cc1ccc(NC(=S)C2=C(O)c3sccc3N(C)S2(=O)=O)cc1 | -26% | 18µM* | 1 | -1 | -39% | 6%
O=C(Nc1ccc(N2CCC(c3ccccc3)C2)c(C(=O)O)c1)c1ccc(Cl)cc1 (stereo not drawn) | ? | 10µM* | / | / | -34% | 16%
COc1ccc(-c2csc(N3CCN(C(=O)c4ccccc4)CC3)n2)cc1 | ? | 28µM* | -16 | -24 | ? | -18%
Cc1ccc2c(c1)C(=O)C(=O)N2Cc1ccc(C(F)(F)F)cc1 | -31% | / | -4 | 4 | / | 1%
O=C(CSc1nnc(Cc2ccccc2)n1Cc1ccco1)NC12CC3CC(CC(C3)C1)C2 | ? | 3%[12.7 µM] | -1 | -3 | ? | 5%
COC(=O)CC1=NN(c2ccc(OC)cc2)C(=O)/C1=C\c1ccc(Cl)cc1 | ? | 20µM* | -5 | 2 | 50µM* | ?
CCCC(=O)NC(c1ccco1)c1c(O)ccc2ccccc12 (stereo not drawn) | -35% | 13µM* | -6 | -9 | -27% | -5%
O=c1cc(CN2CCN(S(=O)(=O)c3ccc4c(c3)OCCO4)CC2)c2ccc(O)cc2o1 | -21% | 50µM* | -3 | -6 | -11% | 9%
Cc1ccccc1-c1ccc(C(=O)Nc2cccc(F)c2)o1 | -1% | 10µM* | -2 | 0 | ? | -1%
Cc1cccc(C(=O)NC(=O)Nc2ccc(-c3cc(C(F)(F)F)nn3-c3ccccc3)cc2)c1 | -11% | 1%[59 µM] | / | / | -12% | 42%
CCN(CC)S(=O)(=O)c1ccc(C(=O)NCCSc2c(-c3ccc(F)cc3)[nH]c3ccccc23)cc1 | -21% | -27%[59 µM] | / | / | -8% | 4%
CCOc1ccccc1Nc1nnc(SCC(=O)Nc2ccc3[nH]c(=O)[nH]c3c2)s1 | -24% | -108%[59 µM] | -21 | -6 | -12% | 37%
Cc1ccc(-n2[nH]c3c4c(ccc3c2=O)C(=O)c2ccccc2C4=O)cc1 | -11% | 2.8µM* | 1 | -2 | -13% | -14%
Cc1ccc(/C=N/N2CCN(Cc3ccccc3)CC2)cc1 | 79µM* | ? | -25 | ? | ? | -16%
COc1cc(C=C2NC(=O)NC2=O)ccc1O | / | / | -25 | -14 | / | /
Cc1cccc(CS(=O)(=O)Cc2ccc(C(=O)NCc3ccc(F)cc3)o2)c1 | -7% | 13%[59 µM] | / | / | 9% | 14%
CCN1CCN(CC(=O)N2N=C(c3ccc(OC)cc3)CC2c2ccc(OC)cc2)C(=O)C1=O (stereo not drawn) | 79µM* | 4% | 0 | 11 | -23% | -6%
COc1ccc(C(=O)c2ccc([N+](=O)[O-])cc2Cl)cc1 | 56µM* | / | ? | -28 | ? | ?
CCN(CC)CCNC(=O)c1cc2c(=O)n(C)c3cc(Cl)ccc3c2s1 | -9% | -14%[59 µM] | / | / | / | 19%
CC(C)C1=Nc2cccc3cccc(c23)N1 | -16%[57.1 µM] | 28µM* | -2 | -7 | ? | -7%
SMILES | JMJD2A Tudor inh | G9a block | Six1-Eya2 inh | CtBP-E1A inh | BAZ2B inh | HP1b chromo inh
CCOc1ccccc1C(=O)Nc1nnc(SCC(=O)N2CCOCC2)s1 | 14% | -4% | -4 | 2 | -37% | 28%
CCc1c(C)nc2c(C#N)c[nH]n2c1=O | -13% | 16%[2.33 µM] | ? | -77* | -17% | 18%
CCC1CCCCN1Cc1ccc(OC)c(C)c1C (stereo not drawn) | -13% | 25µM* | 0 | -3 | ? | 28%
O=[N+]([O-])c1ccccc1/C=C/CN1CCSCC1 | 13µM* | / | 0 | / | 50µM* | ?
CCCN(Cc1cccs1)C(=O)Nc1cc(C)ccc1OC | 47% | 5%[59 µM] | / | / | 22% | 88%
COc1cccc(NC(=O)Cn2c(=O)n(CCCCC(=O)NCCc3ccccc3)c(=O)c3ccccc32)c1 | -22% | 4%[59 µM] | / | / | 2% | 11%
CCc1ccccc1NC(=O)c1ccc([N+](=O)[O-])s1 | -14%[57.1 µM] | -33% | 2 | 4 | -29% | 15%
COc1cc([N+](=O)[O-])c(N2CCOCC2)c([N+](=O)[O-])c1OC | -22% | ? | -10 | -7 | ? | 0%
COc1ccccc1Nc1c2c(nc3ccc(NC(=O)c4ccc(N(C)C)cc4)cc13)CCCC2 | 16µM* | 7.9µM* | / | / | 4µM* | -22%
CCC1=NN2C(=N)/C(=C\c3cccn3-c3ccc(OC)cc3)C(=O)N=C2S1 | 79µM* | ? | 1 | / | 32µM* | -12%
COC(=O)c1ccccc1NC(=O)Cc1nc(-c2ccccc2)sc1-c1ccc(C)cc1 | -12%[57.1 µM] | 45µM* | -7 | -2 | -3% | 46%
CCCC[C@H](O)c1ccccc1 | / | -18%[12.7 µM] | / | / | / | /
COc1cccc(/C=N/Nc2cc(N3CCOCC3)ncn2)c1O | 45µM* | 45% | -91* | -94* | 2.8µM* | 37%
O=S(=O)(Nc1ccc(O)c2ccccc12)c1cccs1 | 13µM* | 7.1µM* | -9 | -4 | -33% | 45µM*
CC(C)CN(C(=O)COC(=O)c1ccccn1)c1c(N)n(Cc2ccccc2)c(=O)[nH]c1=O | 6.3µM* | 45µM* | 0 | -28 | ? | -13%
COc1ccc(-c2noc(CCCC(=O)Nc3ccc(C(N)=O)cc3)n2)cc1 | -7% | 14%[59 µM] | 0 | 2 | 2% | 14%
Cc1cc2nn(-c3ccccc3)nc2cc1NC(=O)Cc1ccc(Cl)cc1 | -9% | 14µM* | / | / | -20% | 29%
Cc1c(C(=O)O)cccc1-c1ccc(/C=C2\SC(=O)NC2=O)o1 | -28% | / | -2 | / | -7% | 17%

Screening results from PubChem.
